# Test results taken from PubChem BioAssay AID493185 (National Center for Advancing Translational Sciences (NCATS), 2011).
# Activity calls are given as the source filed them. Entries that show only a call come without a potency. Calls come from the whole dose curve; as a rule, active = well fitted activation curve with a large enough effect; inconclusive = small, poorly fitted or top-dose-only effect; inactive = no such curve, though single readings can be large or run the other way.
# Test: Counterscreen for Identifying a Potential Treatment of Ataxia-Telangiectasia: Hit Validation
# Conditions: cell-free AlphaLISA/AlphaScreen artifact counterscreen, PBS only, no cells; series mostly up to 76.9 µM
# In short: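 Cell-free AlphaLISA counterscreen: compounds (up to 76.7 uM final) in PBS with detection mix of anti-pKAP1 and anti-KAP1 antibodies on donor/acceptor beads plus lysis buffer, incubated 6 hr at 25C before AlphaScreen read.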
# Potency is the fitted concentration of half-maximal effect.
row,SMILES,Potency
1,CCn1c(N2CCN(CC(=O)c3c[nH]c4ccccc34)CC2)nc2c1c(=O)[nH]c(=O)n2C,inactive
2,COC(=O)c1ccncc1C(=O)Nc1ccc(Oc2ncc(C(F)(F)F)cc2Cl)cc1,inactive
3,Cn1cc(/C=N/NC(N)=S)c2ccccc21,inactive
4,CCC(=O)NC1=C(Cl)C(=O)C(NC(=O)CC)=C(Cl)C1=O,inactive
5,Oc1cccc(NC(=S)N=Nc2c(O)[nH]c3ccccc23)c1,inactive
6,Fc1ccc(C2N(c3ccccc3)C(=S)N3CCCN23)cc1 (stereo unspecified),inactive
7,COc1ccc(Cl)cc1NC(=O)C[n+]1cccc(C)c1,inactive
8,O=C(CSc1ccccn1)N/N=C/C=C/c1ccccc1,inactive
9,CCCc1nn(C)c(C(=O)Nc2ccc(C(C)(C)C)cc2)c1Cl,inactive
10,O=C1NC(=Nc2ccccc2)CS1,inactive
11,CCS(=O)(=O)c1ccc(C(=O)Nc2ccccc2)c(Cl)c1Cl,inactive
12,COc1cccc(C2C(C(N)=O)=C(C)Nc3nc(CCCO)nn32)c1 (stereo unspecified),inactive
13,CNC(=O)c1ccc(-c2sc3nc(N4CCOCC4)c4c(c3c2N)CC(C)(C)OC4)o1,46.3 µM (active)
14,COc1ccc(N2CCN(C(=O)c3cc4cc(Cl)ccc4[nH]3)CC2)cc1,inactive
15,CN(C)Cc1ccc(F)cc1Sc1cc(Cl)ccc1Cl,inactive
16,CCNC(=S)N(CCc1c(C)[nH]c2ccccc12)Cc1cccnc1,inactive
17,CC(=O)c1sc2nc(C)c3c(c2c1N)CCCC3,46.3 µM (active)
18,COc1ccc(CCn2c(S)nc3ccccc3c2=O)cc1,inactive
19,CC(C)CC(=O)Nc1c2c(nn1-c1cccc(Cl)c1)CS(=O)C2 (stereo unspecified),inactive
20,Cn1c(=O)[nH]c(=O)c2[nH]c(N(Cc3ccccc3)Cc3ccccc3)nc21,inactive
21,O=C(Nc1cnn(C23CC4CC(CC(C4)C2)C3)c1)c1cnn2cccnc12,inactive
